# Several values for one entry are separate records, joined by “and”; a condition that tells them apart may be missing. Identical values can stand only once. Like-named read-outs stand apart in the source and are kept apart here.
# How the values were obtained:
# Settings in all cases: concentration: 1 μM, replicates: in singlicate, n = 1
# NEK6 = tested on: NEK6
# NEK9 = tested on: NEK9
# NIK = tested on: T1, NIK
# T1 construct: gene MAP3K14
# NIM1 = tested on: T2, NIM1
# T2 construct: gene MGC42105
# OSR1 = tested on: T3, OSR1
# T3 construct: gene OXSR1
# PAK1 = tested on: PAK1
# PAK2 = tested on: PAK2
# PAK3 = tested on: PAK3
# NEK7 = tested on: NEK7
# NLK = tested on: NLK
# 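Also: KINOMEscan kinase panel screen.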
compound,measurement,setting,value
NCCNS(=O)(=O)c1ccc(-c2ccnc3[nH]ccc23)cc1 [GSK977617],%Inh,NEK6; 1 µM,4% and 0%
same,%Inh,NEK9; 1 µM,22% and 16%
same,%Inh,NIK; 1 µM,19% and 7%
same,%Inh,NIM1; 1 µM,0% and 26%
same,%Inh,OSR1; 1 µM,63% and 52%
same,%Inh,PAK1; 1 µM,66% and 43%
same,%Inh,PAK2; 1 µM,65% and 41%
same,%Inh,PAK3; 1 µM,90.6% and 78%
Cl.Cl.Cl.Fc1ccc(-c2ncn(C3CCNCC3)c2-c2ccnc(Nc3ccccc3)n2)cc1 [SB-238039],%Inh,NEK7; 1 µM,0% and 24%
same,%Inh,NEK9; 1 µM,0% and 19%
same,%Inh,NIK; 1 µM,5% and 12%
same,%Inh,NIM1; 1 µM,35% and 19%
same,%Inh,NLK; 1 µM,90.5% and 89%
same,%Inh,PAK1; 1 µM,16% and 0%
same,%Inh,PAK2; 1 µM,51% and 14%
same,%Inh,PAK3; 1 µM,43% and 50%
COc1cc(Nc2nccc(N3CCC(NC(=O)c4cccc(NC(C)=O)c4)C3)n2)cc(OC)c1OC (stereo not drawn) [GSK1379754],%Inh,NEK6,37%
same,%Inh,NEK7,68%
same,%Inh,NEK9,49%
same,%Inh,NIK,23%
same,%Inh,NIM1,5%
same,%Inh,NLK,0%
same,%Inh,OSR1,6%
same,%Inh,PAK1,20%
same,%Inh,PAK2,20%
same,%Inh,PAK3,26%
CNc1ncnc2[nH]ncc12 [SKF-18355],%Inh,NEK6,0%
same,%Inh,NEK7,0%
same,%Inh,NEK9,0%
same,%Inh,NIK,31%
same,%Inh,NIM1,21%
same,%Inh,NLK,0%
same,%Inh,OSR1,0%
same,%Inh,PAK1,0%
same,%Inh,PAK2,43%
same,%Inh,PAK3,0%
COc1ccc(Nc2nccc(N3CCC(NC(=O)Nc4cc(C)ccc4C)C3)n2)cc1 (stereo not drawn) [GSK1379741],%Inh,NEK6,0%
same,%Inh,NEK7,0%
same,%Inh,NEK9,9%
same,%Inh,NIK,7%
same,%Inh,NIM1,7%
same,%Inh,NLK,35%
same,%Inh,OSR1,1%
same,%Inh,PAK1,7%
same,%Inh,PAK2,0%
same,%Inh,PAK3,0%
O=C(Nc1n[nH]c2cc(-c3cccc(F)c3)ccc12)C1CC1 [SB-735464],%Inh,NEK6,3%
same,%Inh,NEK7,0%
same,%Inh,NEK9,0%
same,%Inh,NIK,9%
same,%Inh,NIM1,12%
same,%Inh,NLK,86%
same,%Inh,OSR1,0%
same,%Inh,PAK1,0%
same,%Inh,PAK2,30%
same,%Inh,PAK3,44%
Nc1nc(-c2ccc3c(N)n[nH]c3c2)cc(N2CCCC2)n1 [GSK2227430],%Inh,NEK6,0%
same,%Inh,NEK7,0%
same,%Inh,NEK9,6%
same,%Inh,NIK,0%
same,%Inh,NIM1,0%
same,%Inh,NLK,0%
same,%Inh,OSR1,7%
same,%Inh,PAK1,13%
same,%Inh,PAK2,12%
same,%Inh,PAK3,0%
Cc1c(Cn2c(C)nn3c(=O)cc(N4CCOC(C)C4)nc23)cccc1C(F)(F)F (stereo not drawn) [GSK2344444],%Inh,NEK6,0%
same,%Inh,NEK7,1%
same,%Inh,NEK9,14%
same,%Inh,NIK,12%
same,%Inh,NIM1,3%
same,%Inh,NLK,0%
same,%Inh,OSR1,23%
same,%Inh,PAK1,0%
same,%Inh,PAK2,0%
same,%Inh,PAK3,20%
NCC(NC(=O)c1cc(-c2cn[nH]c2)c(-c2ccnc3[nH]ccc23)s1)c1ccccc1.O=C(O)C(F)(F)F.O=C(O)C(F)(F)F (stereo not drawn) [GSK1325775],%Inh,NEK6,0%
same,%Inh,NEK7,0%
same,%Inh,NEK9,10%
same,%Inh,NIK,28%
same,%Inh,NIM1,38%
same,%Inh,NLK,0%
same,%Inh,OSR1,4%
same,%Inh,PAK1,19%
same,%Inh,PAK2,32%
same,%Inh,PAK3,39%
O=c1cc(N2CCOCC2)nc2n(Cc3cccc(Cl)c3Cl)c(C3CC3)nn12 [GSK2358994],%Inh,NEK6,8%
same,%Inh,NEK7,21%
same,%Inh,NEK9,0%
same,%Inh,NIK,0%
same,%Inh,NIM1,0%
same,%Inh,NLK,22%
same,%Inh,OSR1,0%
same,%Inh,PAK1,16%
same,%Inh,PAK2,0%
same,%Inh,PAK3,0%
COC(=O)Nc1nc2cc(Oc3ccc(NC(=O)Nc4cc(F)ccc4F)cc3)ccc2[nH]1.Cl [GW701424],%Inh,NEK6,0%
same,%Inh,NEK7,0%
same,%Inh,NEK9,0%
same,%Inh,NIK,44%
same,%Inh,NIM1,30%
same,%Inh,NLK,10%
same,%Inh,OSR1,14%
same,%Inh,PAK1,0%
same,%Inh,PAK2,0%
same,%Inh,PAK3,0%
NS(=O)(=O)c1cccc(-c2ccc3nccc(-c4cccc(S(N)(=O)=O)c4)c3c2)c1 [GW867253],%Inh,NEK6,0%
same,%Inh,NEK7,0%
same,%Inh,NEK9,0%
same,%Inh,NIK,32%
same,%Inh,NIM1,0%
same,%Inh,NLK,0%
same,%Inh,OSR1,0%
same,%Inh,PAK1,7%
same,%Inh,PAK2,53%
same,%Inh,PAK3,0%
Cc1cccc(-c2nc(-c3ccc(S(C)(=O)=O)cc3)sc2-c2ccncc2)c1,%Inh,NEK6,14%
same,%Inh,NEK7,0%
same,%Inh,NEK9,16%
same,%Inh,NIK,0%
same,%Inh,NIM1,0%
same,%Inh,NLK,64%
same,%Inh,OSR1,0%
same,%Inh,PAK1,14%
same,%Inh,PAK2,0%
same,%Inh,PAK3,9%
COc1ccc(S(=O)(=O)NC2CCN(c3cc(C)nc(Nc4cccc(C#N)c4)n3)CC2)cc1.O=C(O)C(F)(F)F [GSK1653539],%Inh,NEK6,0%
same,%Inh,NEK7,0%
same,%Inh,NEK9,0%
same,%Inh,NIK,5%
same,%Inh,NIM1,0%
same,%Inh,NLK,50%
same,%Inh,OSR1,0%
same,%Inh,PAK1,3%
same,%Inh,PAK2,0%
same,%Inh,PAK3,0%
COc1cc2ncn(-c3cc(OCc4sccc4Cl)c(C(N)=O)s3)c2cc1OC [GSK448459],%Inh,NEK6,0%
same,%Inh,NEK7,0%
same,%Inh,NEK9,0%
same,%Inh,NIK,22%
same,%Inh,NIM1,30%
same,%Inh,NLK,0%
same,%Inh,OSR1,11%
same,%Inh,PAK1,17%
same,%Inh,PAK2,10%
same,%Inh,PAK3,20%
CC(C)Oc1ccc2c(-c3ccnc(Nc4ccc(N5CCN(C)CC5)cc4)n3)cnn2n1 [GW696155],%Inh,NEK6,99.8%
same,%Inh,NEK7,92.6%
same,%Inh,NEK9,92.9%
same,%Inh,NIK,21%
same,%Inh,NIM1,75%
same,%Inh,NLK,47%
same,%Inh,OSR1,87%
same,%Inh,PAK1,83%
same,%Inh,PAK2,53%
same,%Inh,PAK3,28%
N#Cc1ccc(-c2cc(-c3c[nH]nc3-c3ccccn3)ccn2)cc1 [GW693028],%Inh,NEK6,0%
same,%Inh,NEK7,0%
same,%Inh,NEK9,0%
same,%Inh,NIK,18%
same,%Inh,NIM1,35%
same,%Inh,NLK,16%
same,%Inh,OSR1,4%
same,%Inh,PAK1,8%
same,%Inh,PAK2,9%
same,%Inh,PAK3,0%
COCCNC(=O)c1ccc(-c2cc(C(=O)NC3CC3)cc(F)c2C)cc1 [GW868318],%Inh,NEK6,22%
same,%Inh,NEK7,0%
same,%Inh,NEK9,0%
same,%Inh,NIK,48%
same,%Inh,NIM1,59%
same,%Inh,NLK,11%
same,%Inh,OSR1,30%
same,%Inh,PAK1,20%
same,%Inh,PAK2,49%
same,%Inh,PAK3,27%
O=C(Nc1cccc(-c2nn3ncccc3c2-c2ccnc(Nc3cccc(C(F)(F)F)c3)n2)c1)c1c(F)cccc1F [GSK299495],%Inh,NEK6,0%
same,%Inh,NEK7,0%
same,%Inh,NEK9,0%
same,%Inh,NIK,0%
same,%Inh,NIM1,25%
same,%Inh,NLK,70%
same,%Inh,OSR1,23%
same,%Inh,PAK1,0%
same,%Inh,PAK2,0%
same,%Inh,PAK3,10%

# — paper PMC5540273 (PLoS ONE, 2017)
